# VP16 counter – VP16 counterscreen qHTS for inhibitors of ROR gamma transcriptional activity; Drosophila S2 Gal4-VP16 UAS-luciferase, luminescence, 20 h; Potency, µM (highest dose often 53.6 µM), for the others: at the highest dose activity, negative = inhibition, actives largely listed as inhibitors; actives 3.5% (n = 310,000); AID 2546, 2010;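 note: Gal4-VP16 expression switched on by copper sulfate through the metallothionein promoter; nearly all actives have a fitted effect of over 50% in size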
# NPSR antag – qHTS Assay for Antagonists of the Neuropeptide S Receptor: cAMP Signal Transduction. actives 1% (n = 220,000). AID 1461, 2008. Potency, µM (highest dose often 38.3 µM), inactives show at the highest dose activity change, negative = inhibition, usual class: inhibitors. Q6W5P4. CHO-NPSR cells, cAMP TR-FRET, antagonist mode; note: nearly all actives have a fitted effect of over 50% in size
# Target sequence (Q6W5P4 whole entry, looked up): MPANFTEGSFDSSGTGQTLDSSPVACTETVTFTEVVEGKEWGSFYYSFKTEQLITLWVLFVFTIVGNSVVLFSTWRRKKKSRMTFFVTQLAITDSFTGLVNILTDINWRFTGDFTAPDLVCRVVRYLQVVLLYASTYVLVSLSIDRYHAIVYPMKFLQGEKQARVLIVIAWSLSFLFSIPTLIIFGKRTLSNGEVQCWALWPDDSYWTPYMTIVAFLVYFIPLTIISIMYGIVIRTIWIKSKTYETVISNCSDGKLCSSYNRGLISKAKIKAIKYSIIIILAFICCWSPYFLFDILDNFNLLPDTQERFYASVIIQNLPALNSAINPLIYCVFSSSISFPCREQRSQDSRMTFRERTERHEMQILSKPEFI
# RORg inh – qHTS for inhibitors of ROR gamma transcriptional activity; Nuclear receptor ROR-gamma (Mus musculus), P51450; Drosophila S2 Gal4-RORgamma UAS-luciferase reporter, 20 h; Potency, µM (top dose mostly 53.6 µM), inactives show at the top dose activity change, negative = inhibition, actives largely listed as inhibitors; actives 5.4% (n = 310,000); note: nearly all actives have a fitted effect of over 60% in size
#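 Luminescence from a UAS-regulated Photinus luciferase reporter in stably transfected Drosophila Schneider cells is measured; decreased signal marks ROR gamma inhibition. Fusion expression is induced by 700 uM copper sulfate for 20 hr.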
# B2AR arrestin – qHTS assay of beta-arrestin-biased ligands of beta2-adrenergic receptor. Beta-2 adrenergic receptor (Homo sapiens), P07550. beta-arrestin recruitment to beta2AR, cell-based reporter. Potency, µM (titrated, usually from 46.1 µM), for the others: at the top dose activation, usual class: activators. actives 0.02% (n = 330,000);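 note: 0% = DMSO controls and full agonism = EC100 isoproterenol or metaproterenol; nearly all actives have a fitted effect of over 65% in size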
# Numbers without * were called inactive; ? = inconclusive; . = no result given; [ ] = dose if it differs, or a comment. Only some compounds are listed: those with a hit (about 5.7% of all), similar ones and a draw of the others. Calls come from the whole dose curve; as a rule, active = well fitted curve in the direction sought with a large enough effect; inconclusive = small, poorly fitted or top-dose-only effect, or another doubt; inactive = no such curve, though single readings can be large; an effect the other way counts as inactive or inconclusive. Unless noted, % is set by controls: 0 for no effect and ±100 for the full control effect; potency is the fitted concentration of half-maximal effect.
SMILES,VP16 counter,NPSR antag,RORg inh,B2AR arrestin
CCOC(=O)C(C)Sc1nc(-c2ccccn2)ncc1OC (stereo not drawn),?,4.6%,7.08µM*,0.1%
CCCCCCCC/C=C\CCCCCCCC(=O)N(CCO)CCO,2.8%,.,-1.4%,.
COc1cc(/C=N/NC(=O)c2cccc([N+](=O)[O-])c2)ccc1OCc1ccc(C)cc1,-6.9%,-3.6%[46.1 µM],2.51µM*,0.3%
Cc1ccc(Cl)cc1S(=O)(=O)N1CCC(C(=O)NC2CCN(Cc3ccccc3)CC2)CC1,22.4µM*,.,?,0.0%
CN(C)c1ccc(-c2nc3ccccc3n2C)cc1,?,-22.7%[46.1 µM],3.98µM*,-0.3%
CN(C)/C=N/C(=S)Nc1ccc(Cl)c(Cl)c1,3.16µM*,-33.3%,1.78µM*,0.6%
CSc1ncccc1C(=O)N1CCN(S(=O)(=O)c2cc(C)ccc2C)CC1,-2.0%,.,13.3%,-0.3%
Cc1ccc(Cl)cc1NC(=S)NCc1cccn1C,7.94µM*,-6.7%,7.08µM*,-0.9%
Cc1cccc(C(=O)N/N=C/c2cc(Br)c(Br)o2)c1,?,-24.2%,11.2µM*,0.3%
Fc1ccccc1NC(=S)Nc1cccc2cnccc12,-3.9%,9.4%,-0.1%,0.1%
Cc1ccc(-c2nc3ccc(Cl)cc3c(=O)n2O)cc1,11.2µM*,.,?,0.0%
CC1CCc2sc(C(=O)NNC(=S)NCC3CCCO3)cc2C1 (stereo not drawn),-18.9%,.,?,-0.2%
CCOc1cc(C)c(C(C)C)cc1S(=O)(=O)NCc1ccccn1,10.6%,-11.1%[46.1 µM],10µM*,.
CC(C)n1c(-c2ccc(N(C)C)cc2)nc2ccccc21,20µM*,-4.5%[46.1 µM],3.98µM*,-0.5%
Cc1ccc(/C(O)=C2\C(=O)C(=O)N(C)C2c2ccc(F)cc2)cc1 (stereo not drawn),-2.2%,.,5.5%,-0.3%
COc1ccc(Cc2[nH]n3c(=O)cc(C)nc3c2-c2ccccc2)cc1,?,-22.4%,11.2µM*,0.1%
Cc1ccc(-c2nc3cnccn3c2Nc2c(C)cccc2C)o1,-10.6%,-28.0%[46.1 µM],11.2µM*,7.5%
C#CCCCO/N=C1/C[C@@H](O)[C@@H](O)[C@@H]2[C@@H]3C(=O)N(C4CCCCC4)C(=O)[C@H]3CC[C@H]12,-3.0%[10 µM],.,-2.4%[10 µM],.
CCOC(=O)Cc1c(C)nc2c(-c3ccccc3)c(C)[nH]n2c1=O,1.5%,-7.4%[46.1 µM],33.8%,-0.7%
Cc1cc(C(=O)Nc2c(F)cc(F)cc2Br)cs1,6.3%,.,4.5%,-0.8%
c1cc[n+](CCC[n+]2ccccc2)cc1,-3.0%,.,9.7%,-0.1%
COc1ccc(/C=C2\CN(Cc3ccccc3)C/C(=C\c3ccc(OC)c(O)c3)C2=O)cc1O,?,.,15.8µM*,-0.1%
C/C(=N\NC(=O)CCc1ccccc1)c1ccc(Br)cc1,-4.2%,-12.5%,21.0%,-0.1%
CCC1(CC)C(=O)C2=C3C1[C@H](C(=O)OC)CC(C(=O)OC)C[C@H]3[C@H]1C(=O)N(C)C(=O)[C@H]1[C@H]2C (stereo partly drawn),3.7%,.,-14.5%,.
CCOc1ccc(NC(=O)CCC(=O)NNC(=O)c2ccc(Br)o2)cc1,4.5%,.,-4.2%,-0.9%
SMILES,VP16 counter,NPSR antag,RORg inh,B2AR arrestin
Oc1cccc(/C=N\Nc2nncc(-c3ccccc3)n2)c1,?,-10.5%,-6.2%,0.2%
COc1cccc2[nH]c3c(N4CCc5ccccc5C4)ncnc3c12,-1.2%,-35.0%,15.7%,-1.0%
O=C(N=Nc1c(O)n(C2OC(=O)c3ccccc32)c2ccccc12)c1ccc(O)cc1 (stereo not drawn),2.82µM*,?,2.82µM*,-0.4%
CC[C@H](C)[C@H](N)C(=O)N[C@@H](CC(N)=O)C(=O)N1CCC[C@H]1C(=O)N[C@H](C(=O)N[C@@H](Cc1ccc(O)cc1)C(=O)N[C@@H](CCCN=C(N)N)C(=O)N[C@@H](CC(C)C)C(=O)N[C@@H](CCCN=C(N)N)C(=O)N[C@@H](Cc1ccc(O)cc1)C(N)=O)[C@@H](C)CC,3.0%,.,-18.0%,.
Cc1ccccc1OCC(=O)Nc1ccncc1,11.2µM*,.,?,-0.1%
COc1cnc(-c2ccccc2)nc1Oc1cccc(C)c1,0.2%,-25.6%[46.1 µM],33.3%,-0.1%
CCCNc1nc2c(c(=O)n(C)c(=O)n2C)n1CCc1ccccc1,?,-9.9%[46.1 µM],?,-0.1%
Cc1nnsc1S(=O)c1ccc(Cl)c(Cl)c1 (stereo not drawn),-28.9%,.,-38.7%,0.3%
CCC(C)Sc1cc(-c2nc3ccccn3c2NC2CCCCC2)ccc1OC (stereo not drawn),.,.,.,-0.3%
C[C@]1(OC(=O)/C=C\c2ccccc2)C[C@@H](O)[C@@]2(O)C=CO[C@@H](O[C@H]3O[C@@H](CO)[C@@H](O)[C@@H](O)[C@@H]3O)[C@H]21,-6.4%[17 µM],.,-25.0%[16.9 µM],.
COCCNC(=O)CSc1nc(-c2ccccc2)c(-c2ccccc2)o1,-12.2%,-20.2%[46.1 µM],-6.1%,0.1%
Cc1ccc2c(c1)C(=NC1CCCCC1)c1cc3ccccc3nc1-2,6.0%,?,-16.3%,-0.2%
O=C(O)c1cccc(S(=O)(=O)Nc2ccc3c(c2)CCC3)c1,10µM*,.,?,-1.4%
Cc1[nH]n(-c2ccccc2)c(=O)c1/C=N/Nc1nncc(-c2ccccc2)n1,0.0022µM*,-20.5%[46.1 µM],0.0501µM*,0.1%
COc1cccc([C@@H]2Oc3ccc(Br)cc3C(=O)[C@H]2O)c1,-4.6%,.,-14.7%,.
CCC(C)NC(=S)Nc1ccccc1 (stereo not drawn),?,-16.2%,5.62µM*,-0.3%
COc1ccccc1C1=Nn2c(nnc2-c2cccc(OC)c2OC)SC1,-16.2%,.,30.7%,.
COc1ccc(N2C(=O)c3ccccc3NC2c2ccc(OC)c(CSc3ccccn3)c2)cc1 (stereo not drawn),-1.1%,12.6µM*,14.8%,0.0%
CC1(C)OC(=O)C=C[C@]2(C)[C@H]3CC[C@@]4(C)[C@H](c5ccoc5)OC(=O)[C@H]5O[C@]54[C@]3(C)C(=O)C[C@@H]12,.,.,.,0.2%
CCC/C=N/Nc1nc2ccccc2s1,?,0.0%,11.2µM*,-0.2%
COC(=O)/C(=N/Nc1ccccc1C)N1CCCc2ccccc21,1.0%,-21.3%,-33.5%,0.3%
CN(Cc1ccc(Cl)s1)C(=O)CCl,-75.8%,-19.3%,10µM*,-0.1%
COc1ccc(C(=O)C[n+]2ccc3c(c2)nnn3-c2ccccc2)cc1,3.1%[10 µM],-11.9%,1.3%,-0.8%
CN1c2ccccc2-c2nc3ccccc3n2C1c1ccccn1 (stereo not drawn),?,?,3.98µM*,-0.2%
S=C(NCc1ccco1)N/N=C/c1cccnc1,?,10.2%,11.2µM*,0.3%
SMILES,VP16 counter,NPSR antag,RORg inh,B2AR arrestin
S=c1[nH]nc(-c2ccco2)n1/N=C/c1cccc(Cl)c1,-16.1%,6.6%,14.1µM*,0.1%
COc1ccccc1NC(=S)N1CCN(c2cccc(C)c2C)CC1,11.2µM*,.,11.2µM*,0.1%
Cc1sccc1/C=N/NC(=O)c1cccc2ccccc12,?,-6.2%,11.2µM*,-0.7%
CCOc1ccc(NC(=S)NCc2ccc3c(c2)OCO3)cc1,?,-4.4%,7.94µM*,0.1%
Cc1ccc(-c2n[nH]c(=S)n2/N=C/C=C/c2ccccc2[N+](=O)[O-])cc1,-24.3%,?,4.47µM*,-0.1%
CCCN1CCN(C(=S)NCc2ccc(Cl)cc2)CC1,-7.8%,-1.7%,-7.6%,-0.7%

# Screens as filed in PubChem.
